A1 inh: caspase 3/7 activation in MEF A1-2A-BIM cells, primary screen, A1 inhibitor project, cell-based, luminescence, HTS; AID 2462, 2010; caspase activation, % (concentration not given with the values); 0.066% of 330,000 active; Caspase-Glo 3/7 luminescence, 3 h; percent of clofoctol response, vehicle zero;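 active = over half of replicate activation scores above 10%, or exactly half above 10 with the replicate mean above 10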
Mdm2-MdmX inh: inhibitors of human Mdm2-MdmX association, primary screen, cell-based, luminescence, split luciferase, SaOS-2, uHTS; Protein Mdm4 (Homo sapiens) + E3 ubiquitin-protein ligase Mdm2 (Homo sapiens), …; SaOS-2 split-luciferase Mdm2/MdmX complementation; inhibition, % at 8 µM; 3% of 330,000 active; AID 485346, 2010;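 active = inhibition of at least 50% at 8 µM in the primary screen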
Target sequence (O15151 whole entry, looked up): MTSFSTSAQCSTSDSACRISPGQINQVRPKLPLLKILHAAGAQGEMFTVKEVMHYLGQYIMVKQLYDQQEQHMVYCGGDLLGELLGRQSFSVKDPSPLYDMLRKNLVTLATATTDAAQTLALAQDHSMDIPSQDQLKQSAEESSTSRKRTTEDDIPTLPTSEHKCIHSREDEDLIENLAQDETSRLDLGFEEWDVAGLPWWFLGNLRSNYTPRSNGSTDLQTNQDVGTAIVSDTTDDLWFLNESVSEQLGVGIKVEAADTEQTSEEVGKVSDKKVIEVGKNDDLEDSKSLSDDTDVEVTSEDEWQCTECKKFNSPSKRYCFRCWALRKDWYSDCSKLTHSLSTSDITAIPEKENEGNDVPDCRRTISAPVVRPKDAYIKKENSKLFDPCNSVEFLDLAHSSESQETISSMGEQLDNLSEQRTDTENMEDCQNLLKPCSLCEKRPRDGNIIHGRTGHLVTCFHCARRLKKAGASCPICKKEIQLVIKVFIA
Target sequence (Q00987 whole entry, looked up): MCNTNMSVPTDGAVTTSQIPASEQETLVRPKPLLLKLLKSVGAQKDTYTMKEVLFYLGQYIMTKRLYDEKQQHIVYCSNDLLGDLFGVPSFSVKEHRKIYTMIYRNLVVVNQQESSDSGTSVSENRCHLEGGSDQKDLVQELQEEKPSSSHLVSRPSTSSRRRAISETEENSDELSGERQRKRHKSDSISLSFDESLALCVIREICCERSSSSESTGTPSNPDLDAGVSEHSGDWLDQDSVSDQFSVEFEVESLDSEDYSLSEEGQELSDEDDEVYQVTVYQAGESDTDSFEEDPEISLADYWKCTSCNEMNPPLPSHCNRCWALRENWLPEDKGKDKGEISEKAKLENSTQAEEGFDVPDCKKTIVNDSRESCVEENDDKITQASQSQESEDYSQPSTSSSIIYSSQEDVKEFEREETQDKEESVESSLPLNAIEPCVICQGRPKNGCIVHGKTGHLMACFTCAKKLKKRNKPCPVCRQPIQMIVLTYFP
Beta cell apopt: inhibitors of cytokine-induced beta cell apoptosis, primary screen, luminescence. INS-1E cytokine-induced death, ATP luminescence, 48 h; percent of positive-control rescue, neutral wells zero. protection from apoptosis, % (no concentration beside the values). 0.8% of 300,000 active. AID 435005, 2010;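 active = Every replicate reaches about 75%, or at least half do and their mean reaches it too, limit read from the data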;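 note: 0% = cytokine-treated negative control wells and 100% = positive control rescue; higher means more ATP so stronger rescue from cytokine killing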
Jurkat NFkB inh: inhibitors of induced NF-kB luciferase reporter, primary screen, TCR NF-kB activation inhibitor project, cell-based, luminescence, uHTS | inhibition, % at 4 µM | Jurkat, PMA/ionomycin-induced NF-kB luciferase reporter | 0.53% of 330,000 active; in the data active = inhibition above about 50%
NTR1 agonist: agonists of human NTR1, primary screen, imaging, U2OS cells, beta-arrestin-GFP, high content. Neurotensin receptor type 1 (Homo sapiens), P30989. NTR1-U2OS beta-arrestin-GFP spot imaging, agonist mode. activation, % at 20 µM. 0.17% of 330,000 active;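 active = activation at or above 40% of the spot to cytoplasm intensity ratio, with at least 20 cells analyzed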;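 note: 0% = DMSO without peptide and 100% = 100 nM NTR1 peptide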
697 NFkB inh: inhibitors of PMA/ionomycin-induced NF-kB reporter, 697 cells, primary screen, B-cell NF-kB inhibitor project, cell-based, luminescence, uHTS; 697 B-cell NF-kB luciferase reporter, 16 h; inhibition, % at 4 µM; 0.33% of 330,000 active; AID 435022, 2010; in the data active = inhibition above about 35%
Jurkat NFkB conf: PMA/ionomycin-induced NF-kB reporter inhibitors, Jurkat retest, confirmation, T-cell NF-kB inhibitor project, cell-based, luminescence, single concentration | shares compounds with Jurkat NFkB inh | Jurkat NF-kB luciferase, 16 h | inhibition, % at 4 µM | 27% of 2,700 active;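 active = inhibition reaching about 45% at 4 µM in either replicate, limit read from the data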;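 note: plate controls were PMA/ionomycin stimulated DMSO wells for no effect and unstimulated DMSO wells for full effect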
697 NFkB conf: PMA/ionomycin-induced NF-kB reporter inhibitors, 697 retest, confirmation, B-cell NF-kB inhibitor project, cell-based, luminescence, single concentration; AID 449746, 2010; 35% of 2,000 active; 697 B-cell NF-kB luciferase, 16 h; inhibition, % at 4 µM; shares compounds with 697 NFkB inh; in the data active = inhibition mostly above about 28%, no sharp cut-off; inactive = mostly below about 22%
Mdm2 MdmX conf: Mdm2-MdmX complex disruptors, retested hits, confirmation, luminescence, single concentration. shares compounds with Mdm2-MdmX inh. Mdm2-MdmX binding, luminescent assay. inhibition, % at 8 µM. 55% of 10,000 active; in the data active = inhibition above about 40%
FLuc counter: full-length luciferase signal inhibition, confirmation, counter-screen for Mdm2/MdmX interaction inhibitor project, cell-based, single concentration, SaOS-2; shares compounds with Mdm2-MdmX inh; SaOS-2 full-length luciferase counterscreen, luminescence; inhibition, % at 8 µM; 77% of 6,200 active; AID 504607, 2011;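 active = mean inhibition at 8 µM reaching about 37%, which flags the compound as non-specific, limit read from the data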;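 note: p53-null SaOS-2 cells with luciferase driven by a doxycycline-inducible promoter; compound on cells about two nights before reading with doxycycline added after day one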
Starred values were filed as active, the others as inactive; i = inactive; nt = not tested or not shown. Rows were chosen to be rich in hits. Some 3.8% of all compounds tested hit in one or more screens of this group.

SMILES	A1 inh	Mdm2-MdmX inh	Beta cell apopt	Jurkat NFkB inh	NTR1 agonist	697 NFkB inh	Jurkat NFkB conf	Mdm2 MdmX conf	FLuc counter	others
CN(C)S(=O)(=O)c1ccc2nc(NC(=O)c3cccnc3)sc2c1	-3	0	-4	-11	0	-61	nt	nt	nt
O=C(NCc1ccncc1)C1CCCN1S(=O)(=O)c1ccc(Cl)cc1 (stereo not given)	0	7	0	5	4	9	nt	nt	nt
COCCn1c(C)cc(C(=O)CSc2nc3ccccc3o2)c1C	0	-81	-4	-94	-1	-221	nt	nt	nt
CCOC(=O)Nc1nc(-c2ccccc2)c(C(=O)c2ccccc2)s1	4	61*	25	51*	7	-7	50*	51*	91*
Cc1cc(N/C=C/C(=O)c2ccccc2)ccc1Br	-7	-40	6	-167	-1	-248	-120	nt	nt
CCCCC(=O)NC(c1ccc(N(CC)CC)cc1)c1ccc2cccnc2c1O (stereo not given)	-1	83*	89*	64*	1	-35	76*	86*	20
Cc1ccc(C(=O)N/N=C\C=C\c2ccc(Br)cc2)cn1	0	-4	4	-9	0	-11	nt	nt	nt
CCS(=O)(=O)c1ncc(Cl)c(C(=O)Nc2ccc(S(=O)(=O)N(C)c3ccccc3)cc2)n1	13*	98*	105*	75*	0	-113	49	100*	51*
O=[N+]([O-])c1ccc(N/N=C/c2ccc(OCc3cccc4ccccc34)cc2)nc1	0	29	11	18	7	-38	nt	nt	nt
CCc1nc2c(c(=O)c3ccccc3n2C)c(=O)n1CCc1ccc(OC)cc1	0	88*	0	-52	8	i	nt	66*	123*	697 NFkB conf=i
Cc1cc(/C=N/NC(=O)c2cccs2)c(C)n1-c1ccccc1	-3	93*	-3	-196	-1	i	0	88*	93*	697 NFkB conf=-38
Cc1cccn2cc(-c3ccc(Cl)cc3)nc12	-9	-108	3	-194	1	-241	-111	nt	nt
Cc1ccc(Nc2nc(-c3c(C)nc4ncccn34)cs2)cc1	1	74*	9	68*	7	20	49*	84*	73*
COc1ccc(-c2n(Cc3ccccc3)c3ccccc3[n+]2Cc2ccccc2)cc1	1	89*	113*	45	10	41*	nt	89*	21	697 NFkB conf=33*
CCOC(=O)c1c(NC(=O)CN2C(=O)NC3(CCCCC3C)C2=O)sc(C)c1C (stereo not given)	0	16	3	4	15	8	nt	nt	nt
CCOC(=O)N1CCN(C(=O)CSc2nc3c([nH]c4ccccc43)c(=O)n2CC)CC1	1	22	-1	16	2	21	nt	nt	nt
Cc1cc(NC(=O)CSc2nc3c(sc4ccccc43)c(=O)n2CCCN2CCOCC2)n[nH]1	-1	70*	68	59*	0	38*	59*	82*	125*	697 NFkB conf=27
CCO[C@H]1OC(C(=O)NCc2nc3ccccc3[nH]2)=C[C@@H](C2CC2)[C@@H]1CCCO	0	53*	6	61*	0	-11	46	73*	69*
Cc1ccc2nc(-c3ccc(NC(=O)C4CCCO4)cc3)[nH]c2c1 (stereo not given)	-8	-122	11	-177	-1	-147	-76	nt	nt
Cc1cc(C)c(S(=O)(=O)Nc2ccc3c4c(cccc24)CC3)c(C)c1	0	75*	14	58*	10	-68	45	63*	107*
Cc1ccc(N=c2c([N+](=O)[O-])nn(-c3ccc4c(c3)OCCO4)n2O)c(Cl)c1	0	40	0	30	10	7	nt	nt	nt
Nc1nc(CCl)nc(N(c2ccccc2)c2ccccc2)n1	0	94*	23	76*	6	34	19	95*	38*
C=CCNC(=O)Cn1nnc(-c2ccc(-c3ccc(OC)cc3)cc2)n1	-2	3	nt	-79	0	-119	nt	nt	nt
O=C(Nc1ccc(-c2nc3ccccc3o2)cc1)C1CCCO1 (stereo not given)	-14	-138	1	-180	0	-124	-103	nt	nt
CN(CCN1CCOCC1)C(=O)c1cc(COc2ccc(F)c(F)c2)on1	-1	-10	1	-17	1	1	nt	nt	nt
SMILES	A1 inh	Mdm2-MdmX inh	Beta cell apopt	Jurkat NFkB inh	NTR1 agonist	697 NFkB inh	Jurkat NFkB conf	Mdm2 MdmX conf	FLuc counter	others
COc1ccc(NC(=O)C(=O)NCC2CCCN2S(=O)(=O)c2ccc(C)cc2)cc1 (stereo not given)	1	66*	nt	76*	4	-170	64*	79*	104*
CCOC(=O)c1c(NC(=O)CSc2nnc(-c3c[nH]c4ccccc34)n2CCOC)sc2c1CCCC2	0	43	16	12	15	-2	nt	nt	nt
S=c1[nH]nc(-c2ccccc2)n1/N=C/c1ccc(-c2ccccc2Cl)o1	-1	90*	7	-12	20	i	nt	90*	54*	697 NFkB conf=-263
COc1cccc(/C=N/Nc2ncnc(Cl)c2N)c1O	-4	100*	127*	56*	1	-85	13	83*	31
CCSc1cc(C)nc2c(-c3ccccc3)cnn12	-1	-127	2	-153	1	-264	-100	nt	nt	697 NFkB conf=-269
CC(C)c1onc(C(=O)N2CCN(c3ccc(F)cc3)CC2)c1[N+](=O)[O-]	-1	3	-2	7	0	5	nt	nt	nt
O=C(N/N=C\c1c(O)ccc2ccccc12)c1ccc(S(=O)(=O)N2CCCCC2)cc1	0	83*	97*	55*	1	-21	73*	86*	55*
